Among the data in PubChem BioAssay (EPA / NIEHS) are outcome and AC50 values, retold here.

Assay [1] has as its target human Caspase 5 (CASP5), CASP5 (gene 838) (UniProt P51878). Put plainly: NVS_ENZ_hCASP5: NovaScreen (NVS) Enzymatic Assay for human Caspase 5 (CASP5) (AID 2283137). The essentials: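 Chemicals were first tested in duplicate at 25 uM against recombinant caspase 5 from E. coli. Activity was read by fluorescence intensity 2 hours after dosing. Those passing a preset inhibition threshold were retested in singleton concentration-response up to 50 uM.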

Assay [2] has as its target Cytochrome P450 3A4 (Homo sapiens) (UniProt P08684). Put plainly: NVS_ADME_hCYP3A4: NovaScreen (NVS) CYP450-related Enzyme Activity (ADME) Assay for human CYP3A4 (AID 2283110). The essentials:
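Recombinant CYP3A4 from insect cells, fluorescence enzyme read-out, 0.33 h after chemical addition. Acetonitrile = negative control/baseline. Primary HTS: 10 uM in duplicate; actives re-tested in concentration series.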

In assay [3] the target is human Caspase 4 (CASP4), CASP4 (gene 837) (UniProt P49662). In words: NVS_ENZ_hCASP4: NovaScreen (NVS) Enzymatic Assay for human Caspase 4 (CASP4) (AID 2283143). An outline of the steps:
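Compounds were first tested in duplicate at 25 uM, and hits were titrated singly to a 50 uM maximum. Recombinant protease from E. coli was read by fluorescence 2 h post-dose, and activity loss was fitted against the DMSO baseline.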

In assay [4] the target is human Colony Stimulating Factor 1 Receptor (CSF1R), CSF1R (gene 1436) (UniProt P07333). In words: NVS_ENZ_hCSF1R: NovaScreen (NVS) Enzymatic Assay for human Colony Stimulating Factor 1 Receptor (CSF1R) (AID 2283150). An outline of the steps: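 Compounds screened in duplicate at 25 uM, then concentration-response (top 50 uM) for those passing threshold such as 30% inhibition; recombinant CSF1R activity measured 1 h post-dosing via fluorescent substrate/product mobility-shift separation, loss of signal versus DMSO.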

Assay [5] deals with human Elastase, ELANE (gene 1991) (UniProt P08246). Put plainly: NVS_ENZ_hElastase: NovaScreen (NVS) Enzymatic Assay for human Elastase (AID 2283153). An outline of the steps:
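Concentration-response to 50 uM max, run singly for chemicals passing a threshold (e.g., 30% inhibition) in a duplicate 25 uM single-point screen. Neutrophil-derived human elastase, absorbance read-out of enzyme activity at 1.5 h; DMSO baseline.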

Assay [6] addresses Glycogen synthase kinase-3 beta (Homo sapiens) (UniProt P49841). Put plainly: NVS_ENZ_hGSK3b: NovaScreen (NVS) Enzymatic Assay for human Glycogen Synthase Kinase-3 beta (GSK3b) (AID 2283165). The essentials:
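Recombinant enzyme with specific fluorescent substrate, 1 h, product separated by electrophoretic mobility shift. Primary duplicate screen at 25 uM; actives (e.g. 30% inhibition) followed in singleton concentration-response to 50 uM. Signal loss fitted versus DMSO.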

The next assay has as its target Caspase-3 (Homo sapiens) (UniProt P42574). In words: NVS_ENZ_hCASP3: NovaScreen (NVS) Enzymatic Assay for human Caspase 3 (CASP3) (AID 2283139). An outline of the steps: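 Single-concentration screening at 25 uM in duplicate, with concentration-response follow-up to a 50 uM maximum for chemicals passing the threshold. Caspase-3 (human, E. coli-expressed) activity was read as substrate fluorescence after 1 h, with loss of signal relative to DMSO.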

Assay [7] deals with human CYP2D6, CYP2D6 (gene 1565) (UniProt P10635). Put plainly: NVS_ADME_hCYP2D6: NovaScreen (NVS) CYP450-related Enzyme Activity (ADME) Assay for human CYP2D6 (AID 2283107). An outline of the steps: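 Cell-free assay using recombinant enzyme expressed in insect cells, with fluorescence-intensity readout of enzyme activity 1 hour after chemical dosing. Loss of signal versus acetonitrile negative control indicates inhibition. Primary screen ran in duplicate at 10 uM; actives were retested in concentration series.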

The target in assay [8] is human CYP2C9, CYP2C9 (gene 1559) (UniProt P11712). Put plainly: NVS_ADME_hCYP2C9: NovaScreen (NVS) CYP450-related Enzyme Activity (ADME) Assay for human CYP2C9 (AID 2283108). The essentials: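 Recombinant human CYP2C9 expressed in SF9 cells, fluorogenic substrate, fluorescence read 0.75 h after dosing. Chemicals first run in duplicate at 10 uM, with actives followed in concentration series; loss of signal versus acetonitrile baseline.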

Assay [9] has as its target human Dual Specificity Protein Phosphatase 3 (DUSP3), DUSP3 (gene 1845) (UniProt P51452). In words: NVS_ENZ_hDUSP3: NovaScreen (NVS) Enzymatic Assay for human Dual Specificity Protein Phosphatase 3 (DUSP3) (AID 2283152).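 Also: phosphatase activity of recombinant human DUSP3 on a fluorogenic substrate without cells.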 The essentials:
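Cell-free fluorescence-intensity enzyme activity assay with recombinant protein and substrate; loss of signal fitted relative to DMSO baseline. Primary screen in duplicate at 25 uM, actives then run in concentration series; measured 0 h after dosing.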

Assay [10] has as its target human Acid Phosphatase 1 (ACP1), ACP1 (gene 52) (UniProt P24666). In words: NVS_ENZ_hACP1: NovaScreen (NVS) Enzymatic Assay for human Acid Phosphatase 1 (ACP1) (AID 2283136). An outline of the steps:
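Cell-free fluorescence read-out of phosphatase activity, substrate and product separated by mobility shift, taken 1.5 h after compound addition; protein produced in Sf9. Single 25 uM duplicate screen, followed by concentration series for actives, scored as signal loss relative to DMSO.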

The target in assay [11] is human AKT serine/threonine Kinase 1 (AKT1), AKT1 (gene 207) (UniProt P31749). In words: NVS_ENZ_hAKT1: NovaScreen (NVS) Enzymatic Assay for human AKT serine/threonine Kinase 1 (AKT1) (AID 2283138). An outline of the steps:
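Compounds were first tested in duplicate at 25 uM, and those passing a threshold such as 30% inhibition were run in concentration-response to a maximum of 50 uM. Enzyme activity was measured after 1 h by fluorescence following substrate/product mobility-shift separation.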

For assay [12], the target named is human Casein Kinase 1-delta (CK1D), CSNK1D (gene 1453) (UniProt P48730). In words: NVS_ENZ_hCK1D: NovaScreen (NVS) Enzymatic Assay for human Casein Kinase 1-delta (CK1D) (AID 2283148). The essentials:
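Recombinant human CK1-delta, cell-free; fluorescent substrate with electrophoretic mobility-shift separation of product, read 1 h after dosing. Single 25 uM duplicate screen, then concentration-response up to 50 uM; loss of signal vs DMSO.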

Assay [13] deals with human FYN Proto-Oncogene, Src family Tyrosine Kinase (Fyn), FYN (gene 2534) (UniProt P06241). In words: NVS_ENZ_hFyn: NovaScreen (NVS) Enzymatic Assay for human FYN Proto-Oncogene, Src family Tyrosine Kinase (Fyn) (AID 2283161). The essentials:
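Cell-free kinase activity read by fluorescence after mobility-shift separation of substrate and product, 1 h post-dose. Initial single concentration 25 uM in duplicate, then concentration-response follow-up; DMSO baseline.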

Assay [14] concerns the target human AKT serine/threonine Kinase 2 (AKT2), AKT2 (gene 208) (UniProt P31751). Put plainly: NVS_ENZ_hAKT2: NovaScreen (NVS) Enzymatic Assay for human AKT serine/threonine Kinase 2 (AKT2) (AID 2283141). An outline of the steps: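 Cell-free fluorescence/electrophoretic mobility shift readout of recombinant human AKT2 activity, 1 h after chemical dosing. Duplicate primary screen at 25 uM, then singleton concentration-response up to 50 uM; loss of signal versus DMSO baseline.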

In assay [15] the target is human Beta-secretase (BACE), BACE1 (gene 23621) (UniProt P56817). Put plainly: NVS_ENZ_hBACE: NovaScreen (NVS) Enzymatic Assay for human Beta-secretase (BACE) (AID 2283140).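 Also: hits are inhibitors that reduce fluorescent substrate signal versus DMSO.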 The essentials: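 Fluorescence intensity read-out of protease activity defines this endpoint; signal loss relative to DMSO baseline marks inhibition. Recombinant enzyme from SF9 cells, cell-free format, 1 h exposure. Single-concentration duplicate screen (25 uM) precedes concentration-series follow-up.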

The target in assay [16] is human Ephrin type-A Receptor 1 (EphA1), EPHA1 (gene 2041) (UniProt P21709). In words: NVS_ENZ_hEphA1: NovaScreen (NVS) Enzymatic Assay for human Ephrin type-A Receptor 1 (EphA1) (AID 2283158).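 Also: activity is signal loss versus DMSO meaning EphA1 kinase inhibition.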 The essentials: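 Cell-free enzymatic assay with recombinant EphA1 and fluorescent substrate; product separated by electrophoretic mobility shift, fluorescence intensity read 1 hour after dosing. Loss of signal versus DMSO baseline; primary duplicate screen at 25 uM, actives followed to 50 uM top concentration.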

The target of assay [17] is Histone deacetylase 3 (Homo sapiens) (UniProt O15379). In words: NVS_ENZ_hHDAC3: NovaScreen (NVS) Enzymatic Assay for human Histone Deacetylase 3 (HDAC3) (AID 2283163). An outline of the steps: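 Cell-free enzyme format: loss of fluorescent product after mobility-shift separation, 1 h incubation, recombinant human HDAC3. Single 25 uM duplicate screen first, then concentration series to a 50 uM top for hits; DMSO as baseline.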

The structures appear in SMILES notation. Results filed as inconclusive are left out. The source made the active and inactive calls. The calls were made as follows: active = hit-call score of the fitted dose curve at least 0.9, where 1 is the maximum; inconclusive = response in the unintended direction; inactive = score below 0.9.

Chain of human Beta-secretase (BACE), BACE1 (gene 23621) (P56817 whole entry, looked up): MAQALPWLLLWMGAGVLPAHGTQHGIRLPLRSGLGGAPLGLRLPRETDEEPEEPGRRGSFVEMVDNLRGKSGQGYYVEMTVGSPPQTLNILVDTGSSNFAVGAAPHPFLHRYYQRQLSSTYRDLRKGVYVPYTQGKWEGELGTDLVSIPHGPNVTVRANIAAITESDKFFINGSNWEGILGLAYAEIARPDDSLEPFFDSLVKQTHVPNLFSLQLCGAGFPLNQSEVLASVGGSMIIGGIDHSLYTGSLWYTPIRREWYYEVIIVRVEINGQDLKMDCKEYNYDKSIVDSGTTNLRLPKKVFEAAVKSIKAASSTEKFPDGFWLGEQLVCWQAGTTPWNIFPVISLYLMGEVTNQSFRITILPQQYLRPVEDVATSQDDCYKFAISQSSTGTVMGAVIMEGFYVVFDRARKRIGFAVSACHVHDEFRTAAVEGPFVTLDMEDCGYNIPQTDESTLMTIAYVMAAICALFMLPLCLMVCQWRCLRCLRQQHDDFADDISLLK
Chain of human AKT serine/threonine Kinase 1 (AKT1), AKT1 (gene 207) (P31749 whole entry, looked up): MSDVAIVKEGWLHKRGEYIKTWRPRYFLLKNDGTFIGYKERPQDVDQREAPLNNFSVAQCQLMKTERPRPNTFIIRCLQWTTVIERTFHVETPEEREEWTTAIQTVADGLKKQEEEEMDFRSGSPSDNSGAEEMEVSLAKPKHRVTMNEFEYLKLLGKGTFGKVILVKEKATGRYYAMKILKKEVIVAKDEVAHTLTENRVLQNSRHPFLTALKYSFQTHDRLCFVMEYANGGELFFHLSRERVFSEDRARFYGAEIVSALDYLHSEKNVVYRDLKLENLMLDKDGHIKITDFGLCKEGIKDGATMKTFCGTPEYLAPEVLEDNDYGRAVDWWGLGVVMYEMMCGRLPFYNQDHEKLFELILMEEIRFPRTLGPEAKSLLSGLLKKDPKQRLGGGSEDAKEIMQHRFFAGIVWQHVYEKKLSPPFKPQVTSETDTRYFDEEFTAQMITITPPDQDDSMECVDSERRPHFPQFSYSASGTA
Chain of Glycogen synthase kinase-3 beta (Homo sapiens) (P49841 whole entry, looked up): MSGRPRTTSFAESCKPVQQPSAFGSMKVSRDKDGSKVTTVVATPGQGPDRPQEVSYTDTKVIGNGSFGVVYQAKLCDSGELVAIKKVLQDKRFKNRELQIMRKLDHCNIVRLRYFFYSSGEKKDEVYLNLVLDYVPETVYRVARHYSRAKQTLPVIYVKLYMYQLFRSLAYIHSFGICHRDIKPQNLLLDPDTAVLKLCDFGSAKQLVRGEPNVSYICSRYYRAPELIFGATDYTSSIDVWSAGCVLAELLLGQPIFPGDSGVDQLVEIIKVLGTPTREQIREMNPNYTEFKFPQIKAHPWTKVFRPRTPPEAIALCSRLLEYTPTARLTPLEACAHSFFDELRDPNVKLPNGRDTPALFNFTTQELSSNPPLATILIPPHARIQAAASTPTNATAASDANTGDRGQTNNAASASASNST
Chain of human Elastase, ELANE (gene 1991) (P08246 whole entry, looked up): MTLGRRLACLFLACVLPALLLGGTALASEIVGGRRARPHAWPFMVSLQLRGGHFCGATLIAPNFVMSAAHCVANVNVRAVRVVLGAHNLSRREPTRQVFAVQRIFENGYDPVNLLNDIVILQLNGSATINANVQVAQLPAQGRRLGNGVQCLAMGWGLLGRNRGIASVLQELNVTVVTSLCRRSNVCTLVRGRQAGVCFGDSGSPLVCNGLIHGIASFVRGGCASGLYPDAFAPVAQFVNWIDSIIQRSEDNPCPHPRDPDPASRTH
Chain of human Caspase 4 (CASP4), CASP4 (gene 837) (P49662 whole entry, looked up): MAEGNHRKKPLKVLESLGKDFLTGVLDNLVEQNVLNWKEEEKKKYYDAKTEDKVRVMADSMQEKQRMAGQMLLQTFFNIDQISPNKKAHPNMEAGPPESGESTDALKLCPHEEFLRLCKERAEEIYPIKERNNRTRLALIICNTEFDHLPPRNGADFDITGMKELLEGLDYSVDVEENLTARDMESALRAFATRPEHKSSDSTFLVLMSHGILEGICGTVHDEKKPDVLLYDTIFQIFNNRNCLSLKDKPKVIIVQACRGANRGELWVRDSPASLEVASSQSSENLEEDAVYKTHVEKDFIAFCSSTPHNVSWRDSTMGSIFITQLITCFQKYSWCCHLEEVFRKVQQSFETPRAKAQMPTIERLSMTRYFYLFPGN
Chain of human Colony Stimulating Factor 1 Receptor (CSF1R), CSF1R (gene 1436) (P07333 whole entry, looked up): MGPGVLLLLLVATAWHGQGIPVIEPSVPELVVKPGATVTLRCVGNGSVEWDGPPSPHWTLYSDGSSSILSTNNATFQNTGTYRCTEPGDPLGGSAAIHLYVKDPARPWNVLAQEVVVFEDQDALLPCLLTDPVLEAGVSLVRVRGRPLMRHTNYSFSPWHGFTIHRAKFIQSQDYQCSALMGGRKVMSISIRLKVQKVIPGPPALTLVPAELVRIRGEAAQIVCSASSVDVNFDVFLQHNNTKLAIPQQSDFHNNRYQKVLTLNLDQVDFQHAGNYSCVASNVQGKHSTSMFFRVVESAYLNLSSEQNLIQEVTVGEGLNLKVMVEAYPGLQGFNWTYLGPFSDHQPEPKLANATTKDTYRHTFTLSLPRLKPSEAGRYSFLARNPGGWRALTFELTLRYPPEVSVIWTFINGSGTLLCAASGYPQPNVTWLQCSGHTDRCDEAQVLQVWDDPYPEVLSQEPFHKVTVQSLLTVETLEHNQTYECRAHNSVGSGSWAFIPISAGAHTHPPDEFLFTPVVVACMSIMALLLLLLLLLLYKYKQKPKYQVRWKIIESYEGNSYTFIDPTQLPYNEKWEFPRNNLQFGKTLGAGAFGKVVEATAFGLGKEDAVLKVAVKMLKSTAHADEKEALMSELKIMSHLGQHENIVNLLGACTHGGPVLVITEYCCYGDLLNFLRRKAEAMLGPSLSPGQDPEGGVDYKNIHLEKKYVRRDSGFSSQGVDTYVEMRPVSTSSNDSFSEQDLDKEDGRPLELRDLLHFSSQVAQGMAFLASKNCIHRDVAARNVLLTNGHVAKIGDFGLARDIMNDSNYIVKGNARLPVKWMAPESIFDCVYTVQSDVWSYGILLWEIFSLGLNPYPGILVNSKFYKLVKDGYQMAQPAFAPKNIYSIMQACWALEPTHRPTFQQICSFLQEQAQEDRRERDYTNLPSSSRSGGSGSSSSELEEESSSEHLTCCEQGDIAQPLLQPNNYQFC
Chain of human Caspase 5 (CASP5), CASP5 (gene 838) (P51878 whole entry, looked up): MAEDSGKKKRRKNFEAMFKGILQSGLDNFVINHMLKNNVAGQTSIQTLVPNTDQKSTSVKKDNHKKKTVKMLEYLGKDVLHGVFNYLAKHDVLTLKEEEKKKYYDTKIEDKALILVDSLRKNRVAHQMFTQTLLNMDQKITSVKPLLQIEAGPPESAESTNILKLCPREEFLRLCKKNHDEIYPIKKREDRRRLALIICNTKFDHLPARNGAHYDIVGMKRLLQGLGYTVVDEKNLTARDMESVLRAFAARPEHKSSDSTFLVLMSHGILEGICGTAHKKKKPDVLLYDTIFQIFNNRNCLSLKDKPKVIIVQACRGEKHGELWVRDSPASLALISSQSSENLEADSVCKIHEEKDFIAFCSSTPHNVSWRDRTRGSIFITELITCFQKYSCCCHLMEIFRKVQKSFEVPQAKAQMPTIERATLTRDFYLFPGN
Chain of Cytochrome P450 3A4 (Homo sapiens) (P08684 whole entry, looked up): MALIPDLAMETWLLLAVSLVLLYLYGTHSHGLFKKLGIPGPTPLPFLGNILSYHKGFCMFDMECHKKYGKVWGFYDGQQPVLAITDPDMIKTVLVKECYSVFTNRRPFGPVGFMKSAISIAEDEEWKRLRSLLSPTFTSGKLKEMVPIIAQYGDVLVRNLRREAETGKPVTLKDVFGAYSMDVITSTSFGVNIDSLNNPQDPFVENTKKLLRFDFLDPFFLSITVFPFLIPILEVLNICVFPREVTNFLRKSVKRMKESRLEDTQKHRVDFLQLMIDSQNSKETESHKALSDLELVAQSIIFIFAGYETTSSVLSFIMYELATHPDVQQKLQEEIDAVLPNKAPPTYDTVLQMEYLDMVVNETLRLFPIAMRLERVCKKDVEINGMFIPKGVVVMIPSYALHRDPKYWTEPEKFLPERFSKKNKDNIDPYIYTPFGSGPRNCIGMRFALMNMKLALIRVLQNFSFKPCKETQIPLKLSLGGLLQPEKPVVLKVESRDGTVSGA
Chain of human Ephrin type-A Receptor 1 (EphA1), EPHA1 (gene 2041) (P21709 whole entry, looked up): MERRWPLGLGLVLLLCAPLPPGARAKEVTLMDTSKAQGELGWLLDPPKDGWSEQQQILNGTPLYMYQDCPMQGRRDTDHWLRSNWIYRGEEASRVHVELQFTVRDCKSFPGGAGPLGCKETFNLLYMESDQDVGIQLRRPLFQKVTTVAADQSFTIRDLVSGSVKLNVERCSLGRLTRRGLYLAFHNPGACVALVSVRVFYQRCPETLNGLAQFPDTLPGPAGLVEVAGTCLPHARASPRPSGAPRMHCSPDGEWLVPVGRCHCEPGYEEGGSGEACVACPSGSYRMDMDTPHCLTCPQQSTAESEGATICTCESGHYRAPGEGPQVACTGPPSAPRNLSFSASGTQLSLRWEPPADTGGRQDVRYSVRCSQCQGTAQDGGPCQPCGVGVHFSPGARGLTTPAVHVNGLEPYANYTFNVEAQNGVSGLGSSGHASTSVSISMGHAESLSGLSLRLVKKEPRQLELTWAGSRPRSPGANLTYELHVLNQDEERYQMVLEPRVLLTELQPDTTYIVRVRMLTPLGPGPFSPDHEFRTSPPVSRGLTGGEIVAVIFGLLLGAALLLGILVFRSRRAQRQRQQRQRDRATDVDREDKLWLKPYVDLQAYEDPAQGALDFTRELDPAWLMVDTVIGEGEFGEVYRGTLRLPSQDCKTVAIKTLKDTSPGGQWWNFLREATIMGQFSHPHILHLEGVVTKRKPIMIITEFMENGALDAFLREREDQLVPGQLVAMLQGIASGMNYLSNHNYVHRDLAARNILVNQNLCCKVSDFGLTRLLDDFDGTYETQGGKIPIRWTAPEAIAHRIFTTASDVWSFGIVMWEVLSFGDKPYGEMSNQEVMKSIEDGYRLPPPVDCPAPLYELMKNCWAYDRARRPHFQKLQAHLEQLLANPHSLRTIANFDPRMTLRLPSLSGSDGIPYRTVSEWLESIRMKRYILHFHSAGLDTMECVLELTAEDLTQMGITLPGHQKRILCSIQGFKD

On to `Cc1c(C(=O)O)c(O)cc2c1C(=O)c1c(O)c([C@@H]3O[C@H](CO)[C@@H](O)[C@H](O)[C@H]3O)c(O)c(O)c1C2=O`, for which, in assay [1], the molecule was called inactive.

With `CCc1c(C(=O)NN2CCCCC2)nn(-c2ccc(Cl)cc2Cl)c1-c1ccc(Br)cc1`, the result in assay [2], in assay [1], in assay [3], in assay [4], in assay [5] and in assay [6] was inactive.

Broadly, the AC50 is the midpoint of the concentration-response curve, whichever way the signal moves. Consider `COc1cc(S(=O)(=O)O)c(C)cc1N=Nc1c(O)ccc2cc(S(=O)(=O)O)ccc12`, for which the AC50 is 19.9 µM (active) in [1], 15.3 µM (active) in the assay with Caspase-3 (Homo sapiens) and 25 µM (active) in assay [3].

For `CCOc1ccc2c(c1)C(C)=CC(C)(C)N2`, the AC50 was 3.51 µM (active) in assay [7], 10 µM (active) in assay [8], 15.1 µM (active) in assay [3] and 25 µM (active) in assay [4]. For the same molecule, the call in assay [6] was inactive.

Regarding `COc1cc(-c2nc(NC(=O)c3cc4cc(C)cc(C)c4n3CC(=O)O)sc2CCC2CCCCC2)c(OC)cc1Cl`, the AC50 in assay [1] is 0.91 µM (active); in [3], 14.3 µM (active); in assay [9] it was 1.23 µM (active); in assay [5], 5.61 µM (active).

Regarding `NCCO`, the outcome in assay [2], in [10], in assay [11], in assay [12], in [13] and in assay [6] was inactive.

`Nc1nc(N)c2nc(CNc3ccc(C(=O)N[C@@H](CCC(=O)O)C(=O)O)cc3)cnc2n1`: in assay [8], the AC50 is 12.3 µM (active). Further, in assay [5], the molecule was called inactive.

Take `CC1(C)NC(=O)NC1=O`: in assay [14], the molecule was classed as inactive.

Turning to `NS(=O)(=O)c1cc2c(cc1Cl)NCNS2(=O)=O`, the molecule was called inactive in assay [4] and in assay [6].

For the molecule `Cc1oc(-c2ccccc2)nc1CCOc1cccc2c1ccn2CCC(=O)O`, the AC50 is 9.92 µM (active) in assay [15] and 11.9 µM (active) in assay [5]. Also, the result in assay [16] was inactive.

Consider `Nc1ccccc1N`, for which the molecule was called inactive in assay [15]. Moreover, the AC50 was 16.4 µM (active) in assay [9] and 22.3 µM (active) in assay [6].

As to `CC(=O)C(C)=CC1C(C)=CCCC1(C)C` (stereo not given), the result in assay [11], in assay [12] and in assay [6] was inactive.

`COc1cc(C=O)ccc1O`: the outcome in [5] and in assay [16] was inactive.

For the molecule `O=c1c(O)c(-c2ccc(O)c(O)c2)oc2cc(O)cc(O)c12`, the result in assay [14], in assay [3], in assay [5] and in assay [17] was inactive. Besides, the AC50 in assay [6] was 0.073 µM (active).

As to `Cc1ccc(N(C)C)cc1`, the result in assay [6] was inactive.

For `CCCCOC(=O)CCCCCCCCC(=O)OCCCC`, the half-maximal activity concentration (AC50) in assay [15] was 2.12 µM (active).

For the molecule `NC(=O)Cn1c(=O)cc(CCN2CCN(c3nccc4sccc34)CC2)c2ccc(F)cc21`, the result in assay [6] was inactive.

On to `Nc1ccc2c(c1)C(=O)c1ccccc1C2=O`, for which the molecule was called inactive in [11]. The AC50 in assay [15] was 2.16 µM (active); in assay [3], 18.9 µM (active); in assay [5], 15.5 µM (active).

For the molecule `O=[N+]([O-])C(CO)(CO)CO`, in assay [6], the call was inactive.

On to `Cc1cccc(Nc2cc(Cl)nc(SCC(=O)O)n2)c1C`, for which the outcome in assay [5] was inactive.
